Assay results reported in PubChem BioAssay AID1159580 (chemical genetic matrix, 2015).
Values joined by “and” are separate entries in the source; they are usually repeats but may differ in a detail not shown here. Equal values may be shown once. In all, about 5,500 compounds went through this assay and about 2,000 (36%) were called active. About 18% were inconclusive and are not listed. Cut-off read from the data, not from the text of the source: active = normalized growth mostly below about 0.91 (no sharp cut-off); inconclusive = no clear call, values can overlap the other calls; inactive = mostly above about 0.92. The list shows a part of the results.

Assay: chemical genetic growth profiling, strain panel (AID 1159580);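 note: tested at 20 µM; growth read once vehicle control cultures reached saturation at 30 °C; 1 = growth at the plate median or of vehicle wells; lower values mean less growth of the strain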
Settings: S. cerevisiae deletion strains, growth OD

Measured: normalized growth

COc1cc(O)c2c(c1)C(=O)c1cc(C)cc(O)c1C2=O
active: locus YDR137W, strain rgp1, hits give low values 0.76
inactive: locus YAL013W, strain DEP1, hits give low values 0.991 | locus YAL021C, strain ccr4, hits give low values 0.987 | locus YAL026C, strain drs2, hits give low values 0.997 | locus YAL030W, strain snc1, hits give low values 0.98 | locus YBL061C, strain skt5, hits give low values 0.994 | locus YBR009C, strain hhf1, hits give low values 1 | locus YBR021W, strain FUR4, hits give low values 1.04 | locus YBR023C, strain chs3, hits give low values 0.988 | locus YBR171W, strain sec66, hits give low values 0.995 | locus YBR229C, strain ROT2, hits give low values 1.01 | locus YBR231C, strain swc5, hits give low values 0.993 | locus YBR279W, strain paf1, hits give low values 0.998 | locus YCL011C, strain gbp2, hits give low values 1 | locus YCL016C, strain dcc1, hits give low values 0.98 | locus YCL029C, strain bik1, hits give low values 1 | locus YCL061C, strain MRC1, hits give low values 0.977 | locus YCL069W, strain vba3, hits give low values 0.995 | locus YCR088W, strain abp1, hits give low values 0.993 | locus YDL005C, strain med2, hits give low values 0.971 | locus YDL035C, strain GPR1, hits give low values 0.997 | locus YDL040C, strain nat1, hits give low values 0.99 | locus YDL074C, strain BRE1, hits give low values 0.974 | locus YDL101C, strain DUN1, hits give low values 1 | locus YDL134C, strain PPH21, hits give low values 1 | locus YDL185W, strain tfp1, hits give low values 1 | locus YDL192W, strain arf1, hits give low values 1.01 | locus YDR001C, strain nth1, hits give low values 0.998 | locus YDR069C, strain doa4, hits give low values 0.981 | locus YDR101C, strain arx1, hits give low values 0.986 | locus YDR150W, strain NUM1, hits give low values 1.02 | locus YDR159W, strain sac3, hits give low values 0.965 | locus YDR162C, strain NBP2, hits give low values 0.982 | locus YDR195W, strain ref2 1.01 | locus YDR297W, strain sur2, hits give low values 0.977 | locus YDR318W, strain mcm21, hits give low values 0.971 | locus YDR334W, strain swr1, hits give low values 1 | locus YDR335W, strain msn5, hits give low values 0.99 | locus YDR388W, hits give low values 1 | locus YDR392W, strain spt3, hits give low values 0.95 | locus YDR502C, strain sam2, hits give low values 0.989 | locus YEL003W, strain gim4, hits give low values 0.997 | locus YEL037C, strain rad23, hits give low values 1.01 | locus YEL061C, strain CIN8 (second series), hits give low values 0.995 | locus YER015W, strain faa2, hits give low values 0.999 | locus YER016W, strain bim1, hits give low values 0.976 | locus YER110C, hits give low values 1.01 | locus YER111C, strain swi4, hits give low values 0.987 | locus YER155C, strain BEM2 (second series), hits give low values 0.973 | locus YER155C, strain BEM2, hits give low values 1.01 | locus YER167W, strain BCK2, hits give low values 0.994 | locus YFR010W, strain ubp6, hits give low values 1.02 | locus YGL078C, strain dbp3, hits give low values 1.01 | locus YGL086W, strain mad1, hits give low values 1 | locus YGL167C, strain pmr1, hits give low values 0.977 | locus YGL173C, strain kem1, hits give low values 0.993 | locus YGL227W, strain vid30, hits give low values 1 | locus YGL240W, strain doc1, hits give low values 0.98 | locus YGL248W, strain PDE1, hits give low values 1.01 | locus YGL253W, strain hxk2, hits give low values 1.01 | locus YGR078C, strain PAC10, hits give low values 0.989 | locus YGR135W, strain pre9, hits give low values 0.992 | locus YGR229C, strain SMI1, hits give low values 0.968 | locus YGR252W, strain gcn5, hits give low values 1.06 | locus YHR013C, strain ard1, hits give low values 0.997 | locus YHR027C, strain rpn1, hits give low values 0.999 | locus YHR030C, strain SLT2, hits give low values 1.01 and 1 | locus YHR079C, strain IRE1 (second series), hits give low values 0.981 | locus YHR079C, strain IRE1, hits give low values 1.04 | locus YHR094C, strain hxt1, hits give low values 1 | locus YHR129C, strain ARP1, hits give low values 0.998 | locus YHR142W, strain chs7, hits give low values 1.04 | locus YHR200W, strain rpn10, hits give low values 1 | locus YIL066C, strain RNR3, hits give low values 1.01 | locus YIL073C, strain SPO22, hits give low values 0.991 | locus YIL125W, strain kgd1, hits give low values 0.994 | locus YIR030C, strain dcg1, hits give low values 0.993 | locus YJL092W, strain hpr5, hits give low values 0.997 | locus YJL095W, strain BCK1 (second series), hits give low values 0.972 | locus YJL095W, strain BCK1, hits give low values 0.883 and 0.965 | locus YJL115W, strain asf1, hits give low values 1 | locus YJL129C, strain trk1, hits give low values 0.981 | locus YJL134W, strain LCB3, hits give low values 1.01 | locus YJL154C, strain vps35, hits give low values 0.991 | locus YJL164C, strain tpk1, hits give low values 0.995 | locus YJL166W, strain qcr8, hits give low values 0.989 | locus YJL168C, strain set2, hits give low values 1 | locus YJL187C, strain SWE1 (second series), hits give low values 1 | locus YJL187C, strain SWE1, hits give low values 0.985 | locus YJR043C, strain POL32, hits give low values 1 | locus YJR066W, strain TOR1, hits give low values 0.987
